Assay outcomes (PubChem)
Hits are enriched below; roughly 1% of the tested compounds scored in any of these assays.
VCAM1 TNFa inh – reduces TNF alpha induced VCAM1 expression in HUVEC; HUVEC TNFa-induced VCAM-1 immunofluorescence, high-content imaging; inhibition, % at 2 µM; 95,000 tested, 0.48% active; AID 802;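 active means inhibition above the batch mean plus 3 SD, with images confirmed as a hit by eye, cut at about 37% in these data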
TNFa cytotox – HUVEC cytotoxicity counter-screen, TNF alpha stimulated. HUVEC TNFalpha-stimulated, Hoechst cell count, imaging. cell count reduction, % at 2 µM. 93,000 tested, 0.17% active;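 active means cell count reduction exceeding the screen mean by over 5 SD, scaled to untreated wells per plate, cut at about 78% in these data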;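 further: cells counted after 24 h of TNF alpha exposure following the 1 h pretreatment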
cytoskel mod – modifiers of cytoskeleton assembly | HUVEC TNFa F-actin phalloidin imaging, high content | inhibition, % at 2 µM | 91,000 tested, 0.18% active | AID 836;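 active means inhibition above the batch mean plus 3 SD and confirmed as a hit by visual image inspection, cut at about 30% in these data, passing the limit was not always enough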
E-sel TNF inh – blocks E-selectin expression induced by TNF alpha | HUVEC TNFa-induced E-selectin immunofluorescence, high content | inhibition, % at 2 µM | 120,000 tested, 0.71% active;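 active means inhibition above the batch mean plus 3 SD, and confirmed as a hit on visual image review, cut at about 43% in these data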
Large screens that a line does not name were inactive.

N[C@@H](Cc1c[nH]c2ccccc12)c1nnc(SCc2ccc(Cl)cc2)o1	none
CCNc1ccc(P(=S)(N(C)C)N(C)C)cc1	none
Cn1cccc1/C=C1\C(=O)NC(=O)N(CCC2=CCCCC2)C1=O	E-sel TNF inh 76.7 (no result: VCAM1 TNFa inh, TNFa cytotox, cytoskel mod)
N=C1c2ccccc2CN1c1ncccn1	none (no result: VCAM1 TNFa inh, TNFa cytotox, cytoskel mod)
CCN1CCN(Cc2cc(Br)cc(OC)c2O)CC1	none
COCCCN1CCN(c2nnc3n2-c2sc(Br)cc2C(c2ccccc2Cl)=NC3)CC1	none
CC1CN(c2cc([N+](=O)[O-])ccc2Cl)CC(C)N1 (centres undefined)	E-sel TNF inh 99.6 (no result: VCAM1 TNFa inh, TNFa cytotox, cytoskel mod)
CCN1CCN(Cc2cc(OC)c(OC)cc2[N+](=O)[O-])CC1	E-sel TNF inh 100.0
CCN1/C(=C\C=C\C2=[N+](CC)c3ccccc3C2(C)C)C(C)(C)c2ccccc21	VCAM1 TNFa inh 88.0
O=C(Nc1nc(-c2ccccc2)c(-c2ccccc2)s1)c1ccc(S(=O)(=O)N(CCCl)CCCl)cc1	E-sel TNF inh 59.6 (no result: VCAM1 TNFa inh, TNFa cytotox, cytoskel mod)
Nc1ccc(C2(c3ccc(N)cc3)CCCCC2)cc1	none (no result: VCAM1 TNFa inh, TNFa cytotox, cytoskel mod)
COc1ccc(OC)c2c1CCC1NCCOC21 (centres undefined)	none (no result: VCAM1 TNFa inh, TNFa cytotox, cytoskel mod)
COc1ccc(CCN(C)Cc2c(F)cccc2F)cc1OC	none (no result: E-sel TNF inh)
COc1ccc(C(=O)C2(C)N(O)C(C)C(c3cccs3)=[N+]2[O-])cc1 (centres undefined)	E-sel TNF inh 58.0
CCc1ccc(N2C(=O)NC(=O)/C(=C/c3cccn3CCOc3ccc(C(C)CC)cc3)C2=O)cc1 (centres undefined)	E-sel TNF inh 79.9 (no result: VCAM1 TNFa inh, TNFa cytotox, cytoskel mod)
CN(C)CC1CSCCC1(O)c1ccc(Cl)cc1 (centres undefined)	E-sel TNF inh 41.8
C/C(=N\NC(=S)Nc1ccccc1)c1c(O)n(C)c(=O)n(C)c1=O	none (no result: VCAM1 TNFa inh, TNFa cytotox, cytoskel mod)
CCOc1ccccc1N1C(=O)NC(=O)C(CCc2ccncc2)(CCc2ccncc2)C1=O	cytoskel mod 33.0
O=C1C2CCCN2C(c2cccnc2)N1c1ccc(Cl)c(Cl)c1 (centres undefined)	VCAM1 TNFa inh 74.8
CC(=O)OC(C)(C)/C=C/C(=O)[C@](C)(O)[C@H]1[C@H](O)C[C@@]2(C)[C@@H]3CC=C4[C@H](C[C@H](O)C(=O)C4(C)C)[C@]3(C)C(=O)C[C@]12C	E-sel TNF inh 60.3 (no result: VCAM1 TNFa inh, TNFa cytotox, cytoskel mod)
O=C1NC(=O)N(CCC2=CCCCC2)C(=O)/C1=C\c1cccs1	none (no result: VCAM1 TNFa inh, TNFa cytotox, cytoskel mod)
CN1C(=O)/C(=C/c2cccn2-c2ccc3ccccc3c2)C(=O)NC1=S	E-sel TNF inh 79.0
NCC(CC(=O)O)C1CCCCC1 (centres undefined)	none
CC(N)Cc1c[nH]c2ccc(Cl)cc12 (centres undefined)	VCAM1 TNFa inh 38.9
CN1C(=O)N(C)C(=O)C2(Cc3c(nc4ccccn4c3=O)N3CCc4ccccc4C32)C1=O (centres undefined)	none
CC(c1ccccc1F)n1cc(C(=O)Nc2ccc3nc[nH]c3c2)nn1 (centres undefined)	TNFa cytotox 80.3 (no result: E-sel TNF inh)
CCCCC12CNCC(C)(CNC1)C2=O	E-sel TNF inh 100.0
CN(C)CC1CSCCC1(O)c1ccccc1Cl (centres undefined)	none
CC(N)Cc1c[nH]c2cc3c(cc12)OCCO3 (centres undefined)	none (no result: VCAM1 TNFa inh, TNFa cytotox, cytoskel mod)
CN1CCN(c2nc(N(C)C)oc(=O)c2C#N)CC1	none
